# An excerpt weighted towards active compounds, which were near 4.5% of everything screened.
# 697 NFkB inh – lowers PMA/ionomycin-induced NF-kB signal in 697 B cells. 697 B-cell NF-kB luciferase reporter, 16 h. 0.33% of 330,000 active. inhibition, % at 4 µM; in the data active = inhibition above about 35%
# CSC inhib – cancer stem cell inhibition. cancer stem cell-like cells viability, luminescence. inhibition, % at 7.5 µM. 1.1% of 300,000 active; in the data active = inhibition above about 75%; tested in HMLE shEcad cells
# Jurkat NFkB inh – inhibitors of the PMA/ionomycin-induced NF-kB reporter in Jurkat cells; 0.53% of 330,000 active; inhibition, % at 4 µM; PMA/ionomycin-induced NF-kB luciferase reporter, luminescence; in the data active = inhibition above about 50%
# Mdm2 MdmX PPI – inhibitors of human Mdm2/MdmX interaction; O15151+Q00987; SaOS-2 split-luciferase Mdm2/MdmX complementation, luminescence; inhibition, % at 8 µM; 3% of 330,000 active; AID 485346;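 active = inhibition of at least 50% at 8 µM in the primary screen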
# Target sequence (O15151 whole entry, looked up): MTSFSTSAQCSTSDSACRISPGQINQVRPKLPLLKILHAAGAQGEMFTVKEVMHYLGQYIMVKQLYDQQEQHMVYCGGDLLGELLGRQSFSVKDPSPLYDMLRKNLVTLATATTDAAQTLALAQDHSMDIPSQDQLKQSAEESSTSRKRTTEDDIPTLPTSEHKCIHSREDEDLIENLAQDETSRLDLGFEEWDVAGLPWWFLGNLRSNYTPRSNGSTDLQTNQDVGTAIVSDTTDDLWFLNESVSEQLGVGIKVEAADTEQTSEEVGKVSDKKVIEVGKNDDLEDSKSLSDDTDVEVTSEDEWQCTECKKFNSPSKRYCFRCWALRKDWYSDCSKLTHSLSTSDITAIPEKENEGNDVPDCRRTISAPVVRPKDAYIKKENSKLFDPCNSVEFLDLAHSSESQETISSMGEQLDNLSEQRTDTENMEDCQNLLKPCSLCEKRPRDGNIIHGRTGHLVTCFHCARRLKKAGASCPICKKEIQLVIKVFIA
# Target sequence (Q00987 whole entry, looked up): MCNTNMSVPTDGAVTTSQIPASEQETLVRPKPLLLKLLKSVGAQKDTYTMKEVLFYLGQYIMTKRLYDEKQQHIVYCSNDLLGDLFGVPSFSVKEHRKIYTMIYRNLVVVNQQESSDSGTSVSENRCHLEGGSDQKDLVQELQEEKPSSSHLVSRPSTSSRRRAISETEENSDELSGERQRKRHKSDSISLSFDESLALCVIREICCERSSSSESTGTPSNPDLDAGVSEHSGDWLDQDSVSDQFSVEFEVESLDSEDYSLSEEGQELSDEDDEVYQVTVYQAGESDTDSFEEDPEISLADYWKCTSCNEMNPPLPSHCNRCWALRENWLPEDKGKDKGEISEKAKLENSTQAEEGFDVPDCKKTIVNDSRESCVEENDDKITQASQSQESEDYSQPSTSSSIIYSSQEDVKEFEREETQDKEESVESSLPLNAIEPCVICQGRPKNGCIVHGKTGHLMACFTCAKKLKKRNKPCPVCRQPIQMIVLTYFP
# Gli-Sufu block – antagonists of Gli-Sufu signaling. inhibition, % at 5 µM. Sufu-KO-LIGHT fibroblasts, Gli luciferase reporter luminescence. 0.74% of 340,000 active;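 active = inhibition above about 55%, limit read from the data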
# Beta apoptosis – blocks beta cell apoptosis. protection from apoptosis, % (test concentration not listed). 0.8% of 300,000 active. INS-1E cytokine-induced death, ATP luminescence, 48 h; percent of positive-control rescue, neutral wells zero;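 active = Every replicate reaches about 75%, or at least half do and their mean reaches it too, limit read from the data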;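 also: higher means more ATP so stronger rescue from cytokine killing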
# Jurkat NFkB conf – inhibitors of the PMA/ionomycin-induced NF-kB reporter in Jurkat cells, retest | inhibition, % at 4 µM | 27% of 2,700 active | shares compounds with Jurkat NFkB inh | Jurkat NF-kB luciferase, 16 h;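 active = inhibition reaching about 45% at 4 µM in either replicate, limit read from the data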
# 697 NFkB conf – lowers PMA/ionomycin-induced NF-kB signal in 697 B cells; shares compounds with 697 NFkB inh; 697 B-cell NF-kB luciferase, 16 h; inhibition, % at 4 µM; 35% of 2,000 active; AID 449746; in the data active = inhibition mostly above about 28%, no sharp cut-off; inactive = mostly below about 22%
# Mdm2 MdmX conf – human Mdm2/MdmX binding inhibition, confirmed; luminescent assay; shares compounds with Mdm2 MdmX PPI; 55% of 10,000 active; inhibition, % at 8 µM; in the data active = inhibition above about 40%
# Full FLuc ctr – full-length luciferase inhibition in Mdm2/MdmX counter-screen. shares compounds with Mdm2 MdmX PPI. SaOS-2 full-length luciferase counterscreen, luminescence. inhibition, % at 8 µM. 77% of 6,200 active;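 active = mean inhibition at 8 µM reaching about 37%, which flags the compound as non-specific, limit read from the data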;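 also: p53-null SaOS-2 cells with luciferase driven by a doxycycline-inducible promoter; compound on cells about two nights before reading with doxycycline added after day one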
# Numbers stand for hits; 0 = inactive; ? = inconclusive; - = not tested or not shown.
SMILES,697 NFkB inh,CSC inhib,Jurkat NFkB inh,Mdm2 MdmX PPI,Gli-Sufu block,Beta apoptosis,Jurkat NFkB conf,Mdm2 MdmX conf,Full FLuc ctr,others
CSCCC(NS(=O)(=O)c1ccc2c(c1)OCCO2)C(=O)N(C)Cc1ccc(C)cc1 (centres undefined),0,-,0,0,0,0,-,-,-,
O=C(N/N=C\c1c(O)ccc2ccccc12)c1ccc(S(=O)(=O)N2CCCCC2)cc1,0,100,55,83,85,97,73,86,55,
CCOC(=O)c1ccc(NC(=O)c2nc[nH]c2C(=O)NCCCNC(=O)c2[nH]cnc2C(=O)Nc2ccc(C(=O)OCC)cc2)cc1,0,0,0,0,0,0,-,-,-,
COc1ccccc1-c1nnc(NC(=O)c2ccc3c(c2)OCO3)s1,0,0,57.0,90.3,0,0,0,65.7,84.8,
CCSc1nc2ccccc2n1C(=O)/C=C\c1ccc(OC)c(OC)c1,0,0,53,100,0,0,0,100,52,
CC1=C(C(=O)OCCBr)C(c2cccc3ccccc23)NC(=O)N1 (centres undefined),0,0,0,0,0,0,-,-,-,
CC(=NNC(=O)c1ccncc1)c1cc(Cl)ccc1Cl,-,-,-,-,0,-,-,-,-,
CCOC(=O)C1CCCN(C(=O)c2cccc(NC(=O)C(CC)CC)c2)C1 (centres undefined),0,0,0,0,0,0,-,-,-,
Cc1ccn2cc(CCNC(=O)COc3ccccc3)nc2c1,0,0,0,0,0,0,-,-,-,697 NFkB conf=0
Cc1ccsc1/C=C1\CCc2ccccc2C1=O,0,0,0,0,0,0,-,-,-,697 NFkB conf=0
NC(=O)CC(NC(=O)c1ccc(Br)cc1)c1ccc(NCc2ccc(F)cc2)c([N+](=O)[O-])c1 (centres undefined),0,?,0,0,0,0,-,-,-,
C[C@H]1O[C@@H](O[C@H]2[C@@H](O)C[C@H](O[C@H]3[C@@H](O)C[C@H](O[C@H]4CC[C@@]5(C)[C@H](CC[C@@H]6[C@@H]5C[C@@H](O)[C@]5(C)[C@@H](C7=CC(=O)OC7)CC[C@]65O)C4)O[C@@H]3C)O[C@@H]2C)C[C@H](O)[C@@H]1O,92.4,99.9,96.1,82.0,0,0,96.8,74.9,0,697 NFkB conf=92.7
CCC(=NCCc1c(C)[nH]c2ccc(OC(F)(F)F)cc12)C1=C(O)CC(c2ccccc2)CC1=O (centres undefined),0,0,67,66,0,0,0,64,73,
COc1ccc(/C=N/NC(=O)CCn2cnc(-c3ccccc3)c2-c2ccccc2)cc1,0,0,57,58,0,0,0,72,96,
COc1ccc(-c2c(-c3cc(OC)c(OC)c(OC)c3)noc2C)cn1,0,-,66,54,0,0,0,55,74,
COc1cc(-c2noc(C)c2C#Cc2ccccn2)cc(OC)c1OC,0,82,60,65,0,0,0,78,77,
O=C(Cn1nnc(-c2cccs2)n1)Nc1ccccc1C(F)(F)F,0,0,0,0,0,0,-,-,-,
COc1ccc(/C=N/NC(=O)COc2ccccc2-c2ccccc2)cc1,0,0,56,56,0,0,47,68,90,
CCOc1ccc2ccccc2c1C(=O)N1CCN(c2ccccc2)CC1,0,-,67.7,57.6,0,0,0,54.1,50.8,
Nc1ccc(C(=O)Nc2nc3ccccc3s2)cc1,0,0,0,0,0,0,0,-,-,
COc1ccccc1C(=O)Nc1nc2ccccc2s1,0,105,62,93,67,0,71,90,0,
CCCCC(=NCCc1c(C)[nH]c2ccc(OC)cc12)C1=C(O)CC(c2ccccc2)CC1=O (centres undefined),0,0,69,60,0,0,0,54,66,
CCC(=O)Nc1cc(=O)[nH]c2nc(-c3ccc(Cl)cc3)nn12,0,0,0,0,0,0,-,-,-,
COc1ccc2nc(NC(=O)CSc3nc(SC)ns3)sc2c1,0,0,0,0,0,0,-,-,-,
CCOC(=O)N=Nc1c2ccccc2c2nc3no[nH]c3nc12,0,-,60,100,97,-,98,100,0,
SMILES,697 NFkB inh,CSC inhib,Jurkat NFkB inh,Mdm2 MdmX PPI,Gli-Sufu block,Beta apoptosis,Jurkat NFkB conf,Mdm2 MdmX conf,Full FLuc ctr,others
CCn1nc(C)cc1C(=O)N1CCCC(C(=O)c2ccccc2SC)C1 (centres undefined),0,0,0,0,0,0,-,-,-,
CCOc1ccc(NS(=O)(=O)c2cc(NC(=O)c3ccc(C)cc3)ccc2Cl)cc1,0,0,52.7,57.0,0,0,0,66.8,63.9,
COc1cccc2c1C(=O)c1c(O)c3c(c(O)c1C2=O)C[C@@](O)(C(=O)CO)C[C@@H]3O[C@H]1C[C@H](N)[C@@H](O)[C@H](C)O1,87,0,94,94,68,0,90,100,0,697 NFkB conf=92
COc1ccccc1-c1nnc2sc(-c3ccc(N(C)C)cc3)nn12,0,0,78,69,0,0,0,68,94,
Cc1ccc(C(=O)n2c3ccccc3c3ccccc32)cc1,0,0,54.3,51.0,0,0,0,55.0,53.4,
Cc1ccn2cc(-c3cccc([N+](=O)[O-])c3)nc2c1,0,0,0,0,0,0,0,-,-,
COc1ccc([C@H]2CC(=O)C=C(c3c(OC)cccc3OC)C2)cc1,0,0,57.3,55.7,0,0,50.8,53.0,50.8,
COc1ccc(NS(=O)(=O)c2cccs2)cc1S(=O)(=O)N1CCOCC1,0,0,0,0,0,0,-,-,-,
O=C(c1cc(-c2cccc(O)c2)on1)N1CCCCC1,0,0,0,0,0,0,0,-,-,
CCOc1ccccc1C(=O)N1CCN(c2cccc(Cl)c2)CC1,0,0,81.0,73.8,58.7,0,0,62.8,93.0,
Cc1ccc(CN(C(=O)c2csnn2)C(C(=O)NC2CCCC2)c2ccccn2)cc1 (centres undefined),0,0,0,0,0,0,-,-,-,
O=C(c1ccccc1)c1cnc(-c2ccc(Cl)cc2)s1,0,0,0,0,0,0,0,-,-,
Cc1ccc(N=c2c([N+](=O)[O-])nn(-c3ccc4c(c3)OCCO4)n2O)c(Cl)c1,0,0,0,0,-,0,-,-,-,
C(=N\Nc1nc(Nc2ccccc2)nc(N2CCOCC2)n1)/c1c[nH]c2ccccc12,60,0,82,52,0,-,0,0,-,697 NFkB conf=49
COc1cc(-c2noc(C)c2/C=C/c2ccc(N)cc2)cc(OC)c1OC,0,0,58,84,0,0,0,86,108,
C(=C\c1ccccc1)/CSc1nnc(-c2ccccn2)n1Cc1ccco1,0,0,50.0,59.1,0,0,0,49.0,87.0,
O=C(NN=Cc1c(O)ccc2ccccc12)c1ccc2c(c1)OCO2,0,0,67,88,0,0,82,89,50,
CC1=C(C(=O)OCc2ccc3c(c2)OCO3)C(c2ccc(Cl)cc2)NC(=O)N1 (centres undefined),0,-,71.0,84.3,0,-,63.7,91.5,51.2,
CCN(CCn1cccn1)C(=O)C1CCC(=O)N(CCN2CCOCC2)C1 (centres undefined),0,0,0,0,0,0,-,-,-,

# Screening results as filed in PubChem BioAssay.
